From PubChem BioAssay AID456 (Sanford-Burnham Center for Chemical Genomics, 2006)
The campaign covered roughly 10,000 compounds. About 25 (0.2%) were called active. This is one part of a sample in which actives are shown more often than they occur. Entries with a potency or affinity are not part of this list. A number with no mark means an inactive call.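 Rule for the calls: active = top tenth filtered wells with inhibition above zero that passed visual or statistical confirmation; inactive = the rest, including hits rejected on review.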

Assay: inhibitors of TNFa-induced VCAM-1 surface display, imaging, high-content imaging, pooled HUVEC, TNFa stimulus (AID 456);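 for inhibition: VCAM-1 immunofluorescence minus red nonspecific channel after plate median normalization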
Settings: HUVEC TNFa-induced VCAM-1 surface expression, immunofluorescence imaging;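 compounds screened at 5 µM final in the well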

| SMILES | inhibition |
| --- | --- |
| COc1ccccc1C(=O)Nc1ccc(S(=O)(=O)N2CCCC2)cc1 | inactive |
| COC(=O)c1cn(C(=O)c2ccc(Br)o2)c2ccccc12 | inactive |
| CCOC(=O)c1ccc(NC(=O)CSCc2ccco2)cc1 | inactive |
| Cc1cccc(N2CCN(C(=O)CCn3c(=S)[nH]c4cc5c(cc4c3=O)OCO5)CC2C)c1 (stereo unspecified) | inactive |
| CCOC(=O)N1CCN(CC(O)COc2ccccc2C(C)CC)CC1 (stereo unspecified) | inactive |
| CC(=O)Nc1nc(C)c(-c2csc(Nc3ccc(O)cc3)n2)s1 | inactive |
| CCOC(=O)CNC(=O)c1c(C)nn(-c2ccccc2)c1Cl | inactive |
| O=S(=O)(c1ccc2ccccc2c1)N1CCCCC1 | inactive |
| CC1=C(C(=O)OC2CCCCC2)C(c2ccc(C)o2)C2=C(CC(C)(C)CC2=O)N1 (stereo unspecified) | inactive |
| CCOC(=O)N1CCC(N2C(=O)c3ccccc3C2Nc2ccccc2C)CC1 (stereo unspecified) | inactive |
| COc1ccccc1-c1noc(-c2ccco2)n1 | inactive |
| COc1ccc2cc(C(c3nnnn3C(C)(C)C)N3CCc4ccccc4C3)c(=O)[nH]c2c1 (stereo unspecified) | inactive |
| Cc1ccccc1-c1nc2ccccc2c(=O)n1C1CCS(=O)(=O)C1 (stereo unspecified) | inactive |
| COc1cc2c(cc1OC)C(c1cccnc1)CC(=O)N2 (stereo unspecified) | inactive |
| CC1(C(=O)NC2CCCCC2)CCC(=O)N1Cc1cccs1 (stereo unspecified) | inactive |
| CCOC(=O)c1sc(Nc2nc3c(OC)cccc3s2)nc1C | inactive |
| Cc1cc(Cl)ccc1NC(=O)CSc1nnc(Cc2cccs2)n1Cc1ccco1 | inactive |
| CCOCCCNC(=O)C1CCCN(S(=O)(=O)CC)C1 (stereo unspecified) | inactive |
| Cc1ccc(Cc2c(C)nc3c(C(=O)O)cnn3c2C)cc1 | inactive |
| CN(C)S(=O)(=O)c1ccc(C(=O)Nc2ccccc2C(=O)O)cc1 | inactive |
| CCS(=O)(=O)c1nc2ccccc2n1Cc1ccccc1Cl | inactive |
| O=S(=O)(NCCCCCNS(=O)(=O)c1ccccc1)c1ccccc1 | inactive |

| SMILES | inhibition |
| --- | --- |
| Cc1ccc2oc(=O)c3cnn(CC(=O)N4CCCCC4C)c3c2c1 (stereo unspecified) | inactive |
| CC(=O)OCC(=O)[C@H]1CC[C@H]2[C@@H]3CCC4=CC(=O)CC[C@]4(C)[C@H]3CC[C@]12C | 78.2% (active) |
| O=C1c2oc3ccccc3c(=O)c2C(c2ccccn2)N1Cc1ccccc1 (stereo unspecified) | inactive |
| O=C(NCCC1=CCCCC1)C1CC(=O)N(C2CCCCCC2)C1 (stereo unspecified) | inactive |
| Cc1c(NC(=O)Cn2nc(C(=O)O)c3ccccc3c2=O)c(=O)n(-c2ccccc2)n1C | inactive |
| CN(C)CCCN1c2ccccc2CCc2ccccc21 | inactive |
| Cc1ccc(-c2ccc(=O)n(CC(=O)NCCCN3CCCCC3C)n2)cc1 (stereo unspecified) | inactive |
| C[C@]12CC[C@H]3[C@@H](CCC4=CC(=O)CC[C@@]43C)[C@@H]1CC[C@@H]2C(=O)CO | 72.2% |
| Cn1c(=O)c2c(nc(SCCCC#N)n2Cc2c(F)cccc2Cl)n(C)c1=O | 72.9% (active) |
| Cc1ccc(-c2cc(C(F)F)n3ncc(C(=O)N4CCN(c5ccccn5)CC4)c3n2)cc1 | 80.5% (active) |
| Cc1ccc2nc(C(F)(F)F)c(C#N)c(N)c2c1 | 74.6% (active) |
| COc1ccc(NC(=O)CN(c2cc(C)cc(C)c2)S(=O)(=O)c2c(C)noc2C)cc1OC | inactive |
| Cc1cc2cc(CN(CC3CCCO3)C(=O)c3cnccn3)c(=O)[nH]c2cc1C (stereo unspecified) | inactive |
| CC1CCc2nn(CC(=O)NCc3ccc4c(c3)OCO4)cc2C1 (stereo unspecified) | inactive |
| CN(C)S(=O)(=O)c1ccc(Oc2ccc(S(=O)(=O)N(C)C)cc2)cc1 | inactive |
| CCC(C)(C)n1nnnc1C(c1ccc(OC)c(OC)c1)N1CCN(c2ccccc2)CC1 (stereo unspecified) | inactive |
| O=C(CN(c1ccccc1)S(=O)(=O)c1ccccc1)N1CCN(Cc2ccc3c(c2)OCO3)CC1 | inactive |
| COC(=O)c1cc(Oc2ccc(C(=O)OC)cc2N)cc(C(=O)OC)c1 | inactive |
| CCOC(=O)Nc1cc(OCC)c(NC(=O)C2CC2)cc1OCC | inactive |
| CC(=O)[C@H]1CC[C@H]2[C@@H]3CCC4=CC(=O)CC[C@]4(C)[C@H]3CC[C@]12C | 87.1% |
| O=C(Nc1ccc(N2CCOCC2)c(F)c1)c1ccncc1 | inactive |
| CCOC(=O)C1CCCN(C(=O)CNS(=O)(=O)c2ccc(Br)s2)C1 (stereo unspecified) | inactive |

| SMILES | inhibition |
| --- | --- |
| Cc1cn2c(-c3ccncc3)nnc2s1 | inactive |
| COc1ccc(N2CCN(Cc3nc(-c4ccc(Cl)cc4Cl)no3)CC2)cc1 | inactive |
| O=C(CSc1nnc(-c2ccccc2)o1)N1CCN(c2ccccc2)CC1 | inactive |
| CC(=O)OCC(=O)[C@@]1(O)[C@H](C)C[C@H]2[C@@H]3CCC4=CC(=O)C=C[C@]4(C)[C@@]3(F)[C@@H](O)C[C@@]21C | inactive |
| CCOC(=O)N1CCC(N2C(=O)c3ccccc3C2Nc2cc(Cl)c(OC)cc2OC)CC1 (stereo unspecified) | 72.7% (active) |
| Cn1ccnc1SCC(=O)Nc1ccc2ccccc2c1 | inactive |
| Cc1ccc(CCSCC(=O)O)cn1 | inactive |
| O=C(COC(=O)c1ccc(S(=O)(=O)Nc2ccccc2)cc1)NCCN1C(=O)CSC1=O | inactive |
| C=C(Cl)COC(=O)[C@H]1C2C=CC(C2)C1C(=O)O (stereo partly specified) | inactive |
| O=C(NCC1CCCO1)c1ccc(C(=O)NCC2CCCO2)cc1 (stereo unspecified) | inactive |
| CCOc1ccc(-n2cc(C(=O)Nc3cccc(C)n3)c3cc(OC)c(OC)cc3c2=O)cc1 | inactive |
| CCC1CCCCN1CCCNC(=O)CC1Oc2ccc(C)cc2NC1=O (stereo unspecified) | inactive |
| Cc1cccc(-c2nnc(SCC#N)n2-c2cccc(Cl)c2)c1 | inactive |
| Cc1ccc2cc(C(c3nnnn3C3CCCC3)N3CCN(c4ccc(F)cc4)CC3)c(=O)[nH]c2c1 (stereo unspecified) | inactive |
| Cc1cc(=O)n2[nH]c(-c3ccc(Cl)cc3)cc2n1 | inactive |
| CCCCC(=NCCO)C1=C(O)C(C(=O)OC)C(C)(C)CC1=O (stereo unspecified) | inactive |
| C=CCSC1=C(C#N)C(c2ccccc2OCC)CC(=O)N1 (stereo unspecified) | inactive |
| CN(c1ccccc1)C(c1ccc(F)cc1)c1nnnn1CC1CCCO1 (stereo unspecified) | inactive |
| Cc1ccccc1-c1nc(CN2CCC(C(=O)N3CCC(C(N)=O)CC3)CC2)c(C)o1 | inactive |
| c1cc2c(cc1Nc1nc(-c3ccc4c(c3)OCO4)cs1)OCCO2 | inactive |
| COc1ccccc1N1CC(C(=O)Nc2cccc(C(=O)O)c2)CC1=O (stereo unspecified) | inactive |
| CN(C)CCCN1c2ccccc2Sc2ccccc21 | inactive |
